Assay [1] is described as follows: Nuclear factor erythroid 2-related factor 2/antioxidant responsive element (Nrf2/ARE) small molecule agonists: qHTS cell viability counter screen in human keratinocytes (AID 1919968; active = well fitted curve in the direction sought with a large enough effect in the repeat runs; an effect the other way counts as inactive or inconclusive; also: nearly all actives have a fitted effect of over 55% in size; also: potency is read from the fitted curve at half-maximal effect). In outline:
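In human HaCaT keratinocytes stably expressing an ARE-driven luciferase, compound exposure lasted 23 h at 37 C under 5% CO2. Viable cells are quantified with a protease-based fluorogenic reagent (CellTiter-Fluor) read 1 h after addition.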
A general note: Quantitative high-throughput screening tests each substance at several concentrations.

Assay [2] can be described thus: Nuclear factor erythroid 2-related factor 2/antioxidant responsive element (Nrf2/ARE) small molecule agonists: luciferase reporter gene qHTS assay in human keratinocytes (AID 1919969). Also: nearly all actives have a fitted effect of over 35% in size. In general terms: A reporter such as luciferase makes a cellular process visible.
Assay [3] deals with KiSS-1 receptor (Homo sapiens) (UniProt Q969F8). The experiment in a line: Human kisspeptin (KISS1R) small molecule agonists, calcium flux assay in KISS1R-HEK293 cells (AID 1920064; active = well fitted curve in the direction sought with a large enough effect in the repeat runs; an effect the other way counts as inactive or inconclusive). In outline:
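Concentration-response testing used 15 concentrations in triplicate on human KISS1R-expressing HEK293 cells. Calcium-dependent fluorescence (Ex/Em 480/540) was followed kinetically for 3 min after compound transfer.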

A short description of assay [4]: G protein-coupled receptor (GPCR) small molecule agonists, calcium flux assay: HEK293 wild type cell line counter screen (AID 1920065). In outline:
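Fluorescence intensity signals activation. After overnight (18 h) culture and a 1 h calcium dye load at 37 C, compounds are added by pin tool and the plate read at 480/540 nm for 3 min in 1 s steps.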
On the technique in general: A change in cytosolic calcium serves as a functional read-out for many receptors and channels.

Assay [5] in a line: p53 small molecule agonists, cell-based qHTS assay with human liver microsomes (AID 1963577).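 Also: p53 response element beta-lactamase reporter cells with liver microsomes plus NADPH.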 In outline:
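HLM-supplemented p53RE-bla reporter assay: 16 h compound exposure at 37 C, microsomes and NADPH each 0.5 mg/mL final, read by fluorescence intensity.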

Assay [6] in a line: p53 small molecule agonists, cell-based qHTS assay with rat liver microsomes (AID 1963578). The essentials: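 Quantitative HTS of the Tox21 10K library: p53RE-bla cells, rat liver microsomes plus NADPH at 0.5 mg/mL final each, 16 h at 37 C, beta-lactamase fluorescence detection.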
Assay [7] in a line: p53 small molecule agonists, cell-based qHTS assay: qHTS cell viability counter screen (AID 1963581). Also: nearly all actives have a fitted effect of over 45% in size. Also: potency is read from the fitted curve at half-maximal effect. In outline:
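Luminescence from CellTiter-Glo, reflecting ATP content, serves as the cytotoxicity measure; it is taken after the 2 h reporter substrate step in HCT-116 p53RE-bla cells dosed for 16 h at 37 C.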

Assay [8] is described as follows: p53 small molecule agonists, cell-based qHTS assay (AID 1963582; active = well fitted activation curve with a large enough effect in the signal ratio in the repeat runs, not every such curve was filed as active; the % refers to the signal ratio). The essentials: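 After plating, p53RE-bla cells sat 5 h in the incubator; compounds or DMSO vehicle were pinned in; a 16 h incubation at 37 C followed; FRET substrate was added and, 2 h later at RT, fluorescence was measured.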
Assay [9] in a line: cAMP Responsive Elements (CRE) small molecule agonists, cell-based qHTS assay (AID 1963590). The essentials:
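Compound exposure lasted 3 h at 37 C/5% CO2 in CRE-bla HEK 293T cells grown in assay medium with 10% dialyzed FBS and 25 mM HEPES. Reporter signal came from LiveBLAzer B/G FRET substrate, 2 h, room temperature.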

Assay [10] can be described thus: cAMP Responsive Elements (CRE) small molecule antagonists, cell-based qHTS assay (AID 1963591; active = well fitted inhibition curve with a large enough effect in the signal ratio in the repeat runs, not every such curve was filed as active; the % refers to the signal ratio). The essentials: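 Stimulation used NKH477 at a final 0.25 uM for 3 h in compound-treated CRE-bla HEK293T cells, seeded 18 h beforehand. Reporter activity was measured with LiveBLAzer B/G FRET substrate after 2 h at room temperature.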
Assay [11] has as its target Beta-2 adrenergic receptor (Homo sapiens) (UniProt P07550). Description: Adrenergic beta2 receptor (ADRB2) small molecule antagonists, cell-based qHTS assay (AID 1963592). Also: series mostly up to about 92 µM; nearly all actives have a fitted effect of over 50% in size. The essentials: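 Assay format: CHO-ADRB2 cells, 18-20hr seeding at 37C/5% CO2, then compound plus 1nM isoproterenol agonist mix for 0.5hr RT. Homogeneous time-resolved fluorescence cAMP detection after 1hr, expressed as 665/615 nm ratio.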

Assay [12] has as its target D(2) dopamine receptor (Homo sapiens) (UniProt P14416). Description: Dopamine D2 receptor (DRD2) small molecule agonists, cell-based qHTS assay (AID 1963594). Also: nearly all actives have a fitted effect of over 35% in size. The essentials:
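HEK293 cells stably expressing DRD2 were cultured 24 h at 37 C, then given Ro20-1724 (0.1 mM final) and compounds for 10 min at room temperature. NKH477 (200nM) was then added for 30 min. cAMP was read by HTRF.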

For assay [13] the target is unchanged. The experiment in a line: Dopamine D2 receptor (DRD2) small molecule antagonists, cell-based qHTS assay (AID 1963595; active = well fitted inhibition curve with a large enough effect in the signal ratio in the repeat runs, with a control signal flat; the % refers to the signal ratio). In outline:
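DRD2-HEK293; 0.1 mM Ro20-1724; cpd 10 min RT; NKH477 200 nM + quinpirole 12 nM, 30 min RT; HTRF cAMP (cAMP-d2/anti-cAMP cryptate), 665/620 nm ratio after 1 h.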

A short description of assay [14]: p53 small molecule agonists, cell-based qHTS assay with human liver microsomes: qHTS cell viability counter screen (AID 1963579). Also: nearly all actives have a fitted effect of over 45% in size. Also: potency is read from the fitted curve at half-maximal effect. In outline: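 Viability of p53RE-bla cells is measured as CellTiter-Glo luminescence following a 16 h, 37 C incubation with compound, liver microsomes from human donors and NADPH.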
Assay [15] in a line: p53 small molecule agonists, cell-based qHTS assay with rat liver microsomes: qHTS cell viability counter screen (AID 1963580). Also: nearly all actives have a fitted effect of over 45% in size. Also: potency is read from the fitted curve at half-maximal effect. The essentials: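 Luminescent ATP readout (CellTiter-Glo, 30 min at room temperature) reports viability of p53RE-bla HCT-116 cells after 16 h at 37 C with test compounds under metabolic activation by rat liver microsomes and NADPH at 0.5 mg/mL final each.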

Assay [16] addresses 5-hydroxytryptamine receptor 2A (Homo sapiens) (UniProt P28223). Description: 5-hydroxytryptamine receptor 2A (HTR2A) small molecule antagonists, cell-based qHTS assay (AID 1963586). Also: nearly all actives have a fitted effect of over 45% in size. The essentials: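 CHO cells stably expressing human HTR2A were plated for 18 h at 37 C, then loaded with calcium dye for 1 h. Compounds were preincubated 5 min at room temperature before DOI (4 nM solution) was added. Kinetic fluorescence was read for 3 min.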

Assay [17] shares this target. Description: 5-hydroxytryptamine receptor 2A (HTR2A) small molecule agonists, cell-based qHTS assay (AID 1963587). Also: nearly all actives have a fitted effect of over 30% in size. In outline:
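HTR2A-CHO cells, plated 18 h at 37 C/5% CO2, dye-loaded 1 h at 37 C; compounds in DMSO added by pin tool (agonist mode). Intracellular calcium flux read as kinetic fluorescence on FDSS over 2 min at 1 s intervals.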

Assay [18] addresses Muscarinic acetylcholine receptor M1 (Homo sapiens) (UniProt P11229). Description: Cholinergic receptor muscarinic 1 (CHRM1) small molecule antagonists, cell-based qHTS assay (AID 1963588). Also: nearly all actives have a fitted effect of over 40% in size. Also: potency is read from the fitted curve at half-maximal effect. In outline: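 Compounds were tested at 15 concentrations in three independent runs. Dye-loaded CHRM1-CHO cells were exposed 5 min at room temperature before stimulation by acetylcholine added at 50nM. Intracellular calcium was read kinetically on FDSS for 3 min.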

For assay [19] the target is unchanged. The experiment in a line: Cholinergic receptor muscarinic 1 (CHRM1) small molecule agonists, cell-based qHTS assay (AID 1963589). Also: nearly all actives have a fitted effect of over 35% in size. Also: potency is read from the fitted curve at half-maximal effect. In outline:
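Fluorescent calcium dye reports M1 activation in stably transfected CHO cells. Compounds, 15 concentrations, added after 1 h dye loading at 37 C; kinetic reading at 1 sec intervals.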

Assay [20] concerns the target Beta-2 adrenergic receptor (Homo sapiens) (UniProt P07550). The experiment in a line: Adrenergic beta2 receptor (ADRB2) small molecule agonists, cell-based qHTS assay (AID 1963593).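 Also: CHO cells stably overexpressing human ADRB2.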 The essentials: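 CHO cells stably over-expressing ADRB2 were plated overnight at 37C, then dosed with compounds plus a stimulation mix containing 100uM IBMX and 25uM Ro-20-1724 for 0.5hr at room temperature. cAMP was measured by HTRF competition, 1hr.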

Where “and” joins values, the source holds several entries; their conditions need not be identical. Equal values may be shown once. Results filed as inconclusive are left out. More than one record can exist for a structure, and the calls need not agree. Calls of active or inactive are those of the source. Unless noted, calls follow the shape of the full dose curve.

These results are taken from PubChem BioAssay (Tox21).

Sequence of Beta-2 adrenergic receptor (Homo sapiens) (P07550 whole entry, looked up): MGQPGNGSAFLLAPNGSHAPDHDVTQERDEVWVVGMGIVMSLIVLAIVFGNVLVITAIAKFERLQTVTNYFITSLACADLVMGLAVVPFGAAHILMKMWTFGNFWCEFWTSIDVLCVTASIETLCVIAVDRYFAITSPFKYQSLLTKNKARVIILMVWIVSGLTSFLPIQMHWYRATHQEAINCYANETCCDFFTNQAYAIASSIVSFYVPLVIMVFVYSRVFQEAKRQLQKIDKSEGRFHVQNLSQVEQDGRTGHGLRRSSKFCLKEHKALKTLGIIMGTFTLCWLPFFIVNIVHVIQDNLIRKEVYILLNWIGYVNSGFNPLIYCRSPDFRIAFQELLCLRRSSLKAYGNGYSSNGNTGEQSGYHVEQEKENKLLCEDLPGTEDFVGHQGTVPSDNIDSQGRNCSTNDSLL
Sequence of KiSS-1 receptor (Homo sapiens) (Q969F8 whole entry, looked up): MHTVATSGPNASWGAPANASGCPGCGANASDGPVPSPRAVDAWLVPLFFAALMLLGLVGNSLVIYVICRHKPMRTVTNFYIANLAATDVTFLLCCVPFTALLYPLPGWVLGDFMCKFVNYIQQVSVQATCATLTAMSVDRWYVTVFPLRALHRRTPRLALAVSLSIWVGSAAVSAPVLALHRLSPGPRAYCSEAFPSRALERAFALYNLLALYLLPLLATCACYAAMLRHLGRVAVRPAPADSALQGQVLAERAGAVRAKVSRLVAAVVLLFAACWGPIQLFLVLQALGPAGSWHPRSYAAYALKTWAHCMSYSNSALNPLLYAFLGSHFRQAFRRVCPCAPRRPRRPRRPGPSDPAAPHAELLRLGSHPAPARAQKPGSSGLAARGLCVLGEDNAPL
Sequence of D(2) dopamine receptor (Homo sapiens) (P14416 whole entry, looked up): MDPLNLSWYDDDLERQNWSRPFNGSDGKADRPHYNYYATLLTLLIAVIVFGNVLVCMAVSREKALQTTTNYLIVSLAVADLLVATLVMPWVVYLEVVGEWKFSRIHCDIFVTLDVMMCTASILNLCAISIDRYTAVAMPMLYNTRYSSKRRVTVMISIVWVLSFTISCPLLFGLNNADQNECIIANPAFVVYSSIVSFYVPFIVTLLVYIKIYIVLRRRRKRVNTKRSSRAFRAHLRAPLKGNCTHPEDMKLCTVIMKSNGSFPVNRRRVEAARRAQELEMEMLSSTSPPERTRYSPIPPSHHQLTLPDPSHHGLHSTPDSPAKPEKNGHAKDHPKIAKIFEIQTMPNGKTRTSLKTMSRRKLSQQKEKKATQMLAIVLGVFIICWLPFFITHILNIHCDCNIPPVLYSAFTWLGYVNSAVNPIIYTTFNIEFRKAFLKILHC
Sequence of 5-hydroxytryptamine receptor 2A (Homo sapiens) (P28223 whole entry, looked up): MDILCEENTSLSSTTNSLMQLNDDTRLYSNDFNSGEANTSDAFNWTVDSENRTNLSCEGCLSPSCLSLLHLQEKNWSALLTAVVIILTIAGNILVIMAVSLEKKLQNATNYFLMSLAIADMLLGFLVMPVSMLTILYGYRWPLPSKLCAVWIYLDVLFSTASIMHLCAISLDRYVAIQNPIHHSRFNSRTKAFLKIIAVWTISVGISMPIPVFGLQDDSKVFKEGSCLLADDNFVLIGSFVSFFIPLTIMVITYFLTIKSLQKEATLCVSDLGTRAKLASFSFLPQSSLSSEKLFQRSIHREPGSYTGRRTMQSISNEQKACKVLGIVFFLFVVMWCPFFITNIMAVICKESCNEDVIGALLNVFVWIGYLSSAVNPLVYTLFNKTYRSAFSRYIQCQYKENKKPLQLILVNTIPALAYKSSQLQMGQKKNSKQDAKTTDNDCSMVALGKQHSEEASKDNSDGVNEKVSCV
Sequence of Muscarinic acetylcholine receptor M1 (Homo sapiens) (P11229 whole entry, looked up): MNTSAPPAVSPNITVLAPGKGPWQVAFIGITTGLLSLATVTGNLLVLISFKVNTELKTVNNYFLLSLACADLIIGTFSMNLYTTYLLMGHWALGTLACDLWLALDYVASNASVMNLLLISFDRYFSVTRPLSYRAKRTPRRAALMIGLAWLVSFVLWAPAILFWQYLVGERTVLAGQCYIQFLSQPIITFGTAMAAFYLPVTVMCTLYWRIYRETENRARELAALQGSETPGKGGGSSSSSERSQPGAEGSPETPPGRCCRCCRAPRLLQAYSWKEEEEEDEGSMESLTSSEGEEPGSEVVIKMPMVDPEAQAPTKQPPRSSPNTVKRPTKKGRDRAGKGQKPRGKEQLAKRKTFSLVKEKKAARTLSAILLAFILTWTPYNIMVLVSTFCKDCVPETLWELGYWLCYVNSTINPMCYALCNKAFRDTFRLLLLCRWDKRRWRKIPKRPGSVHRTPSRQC

As to `Cc1ccc(N=CN(C)C=Nc2ccc(C)cc2C)c(C)c1`, the Potency in [1] is 61.4 µM (active) and inactive. Besides, the Potency result in [2], in assay [3], in assay [4], in assay [5], in assay [6] and in [7] was “inactive” throughout. Moreover, the Potency entry in [8], in [9], in assay [10], in [11], in assay [12] and in assay [13] was “inactive” each time.
Regarding `CCCC[N+]1(C)CCCC1` (tested in a mixture with another compound), the Potency result in [1], in assay [2], in assay [4], in assay [5], in [6] and in assay [14] was “inactive” throughout. Also, the Potency result in [15], in [7], in assay [8], in [16], in assay [17] and in [9] was “inactive” in each case. The Potency entry in assay [10], in assay [11], in assay [20], in assay [12] and in [13] was “inactive” in each case. In addition, the Potency in [18] is 9.54 µM (active); in assay [19] it was 4.96 µM (active).
As to `CCNc1nc(NC(C)C)nc(OC)n1`, the Potency entry in [1], in assay [2], in [3], in assay [5], in assay [6] and in [14] was “inactive” in each case. Further, the Potency entry in assay [15], in [7], in [8], in assay [16], in assay [17] and in assay [18] was “inactive” throughout. The Potency entry in assay [19], in assay [9], in assay [10], in [11], in assay [20] and in assay [12] was “inactive” throughout. Besides, in assay [13], the Potency result was “inactive”.
On to `CCCCCCCCCCCCCCCCn1cc[n+](C)c1`, for which the Potency result in assay [1] is “inactive and 27.6 µM (active) and 13.7 µM (active)”; in assay [14], 37.1 µM (active) and inactive and 46.2 µM (active); in assay [15] it was “inactive and 36.7 µM (active) and 32.5 µM (active)”; in assay [7], 25.8 µM (active); in assay [18], “inactive and 950 nM (active) and 2.66 µM (active)”. In addition, the Potency entry in assay [2], in assay [4], in [5], in [6], in [8] and in assay [16] was “inactive” in each case. Further, the Potency entry in assay [19], in assay [9], in assay [11], in assay [20] and in assay [13] was “inactive” in each case.
On to `CC(Oc1ccc(Cl)cc1Cl)C(=O)O` (configuration not stated), for which the Potency result in assay [1], in assay [3], in [4], in assay [5], in assay [6] and in assay [14] was “inactive” in each case. Moreover, the Potency result in assay [15], in [7], in assay [8], in [16], in assay [17] and in assay [19] was “inactive” each time. Moreover, the Potency result in assay [11], in [20], in assay [12] and in assay [13] was “inactive” throughout.
As for `O=P(OCCCl)(OCCCl)OCCCl`, the Potency result in assay [1], in assay [3], in assay [4], in assay [5], in assay [6] and in [14] was “inactive” in each case. Further, the Potency entry in assay [15], in assay [7], in assay [8], in [16], in assay [17] and in [18] was “inactive” in each case. The Potency entry in assay [19], in [9], in assay [10], in assay [11] and in assay [12] was “inactive” throughout.
With `Nc1nc(N)nc(Cl)n1`, the Potency result in [1], in assay [3], in [4], in assay [5], in assay [6] and in assay [14] was “inactive” each time. For the same compound, the Potency entry in assay [15], in assay [7], in assay [8], in [17], in [18] and in [19] was “inactive” each time. In addition, the Potency result in [9], in assay [10], in assay [20], in assay [12] and in assay [13] was “inactive” in each case.
